# Measured values: PubChem BioAssay
# Several values for one entry are separate records, joined by “and”; a condition that tells them apart may be missing. Identical values can stand only once. Records with an inconclusive call do not appear. Activity calls are given as the source filed them.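 How the source made its calls, unless noted: active means compounds whose cell count with miR-34 switched on is under 0.7 times the count with it off; inactive means the rest.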
# Tests used:
# [1] = sensitizers of A549 cells to miR-34 induction, primary screen, imaging, A549 dox-inducible miR-34, nuclei and caspase counts (AID 1347080); conditions: A549 miR-34 inducible, Hoechst nuclei count, 48 h
# [2] = biological target: ATP-dependent translocase ABCB1 (Homo sapiens) (UniProt P08183); experiment: MDR1 (ABCB1) efflux transporter inhibition, cell-based (AID 377; in the data active means fluorescence slope change above about 50%); conditions: MDR1-expressing cells, fluorescent substrate accumulation slope; stronger effect = higher value; concentration not given here
# Sequence of ATP-dependent translocase ABCB1 (Homo sapiens) (P08183 whole entry, looked up): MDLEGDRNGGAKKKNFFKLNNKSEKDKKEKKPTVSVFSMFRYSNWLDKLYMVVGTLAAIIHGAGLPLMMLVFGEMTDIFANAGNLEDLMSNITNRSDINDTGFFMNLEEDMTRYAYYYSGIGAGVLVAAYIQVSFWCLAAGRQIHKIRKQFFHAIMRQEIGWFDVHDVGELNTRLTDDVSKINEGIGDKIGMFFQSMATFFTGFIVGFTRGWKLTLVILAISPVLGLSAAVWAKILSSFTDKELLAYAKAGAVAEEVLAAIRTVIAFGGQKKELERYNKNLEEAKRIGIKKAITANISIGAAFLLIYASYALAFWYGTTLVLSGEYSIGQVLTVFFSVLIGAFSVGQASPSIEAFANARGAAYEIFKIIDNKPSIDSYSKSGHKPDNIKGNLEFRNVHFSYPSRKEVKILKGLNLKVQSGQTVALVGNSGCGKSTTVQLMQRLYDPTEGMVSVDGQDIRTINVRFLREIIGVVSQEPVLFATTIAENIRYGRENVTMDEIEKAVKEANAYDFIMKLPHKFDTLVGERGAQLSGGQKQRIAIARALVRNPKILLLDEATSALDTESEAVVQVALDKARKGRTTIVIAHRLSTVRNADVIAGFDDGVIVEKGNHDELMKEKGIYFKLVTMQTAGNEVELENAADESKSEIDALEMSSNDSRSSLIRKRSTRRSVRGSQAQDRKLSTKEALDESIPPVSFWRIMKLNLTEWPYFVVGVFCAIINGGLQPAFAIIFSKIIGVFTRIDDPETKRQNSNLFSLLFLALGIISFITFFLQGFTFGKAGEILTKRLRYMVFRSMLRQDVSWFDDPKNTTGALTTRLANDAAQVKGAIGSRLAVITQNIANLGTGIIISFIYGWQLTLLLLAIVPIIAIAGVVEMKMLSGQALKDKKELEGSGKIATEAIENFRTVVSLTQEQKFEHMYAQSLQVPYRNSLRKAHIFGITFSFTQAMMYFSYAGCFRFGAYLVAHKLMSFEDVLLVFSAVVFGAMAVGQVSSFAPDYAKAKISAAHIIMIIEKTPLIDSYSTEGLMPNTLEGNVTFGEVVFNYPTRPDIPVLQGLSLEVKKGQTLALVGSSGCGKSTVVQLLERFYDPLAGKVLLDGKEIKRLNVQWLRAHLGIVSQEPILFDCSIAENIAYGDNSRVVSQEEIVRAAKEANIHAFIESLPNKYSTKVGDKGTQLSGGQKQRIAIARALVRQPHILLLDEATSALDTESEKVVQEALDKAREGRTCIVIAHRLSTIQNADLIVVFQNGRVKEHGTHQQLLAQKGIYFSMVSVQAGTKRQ
# [3] = liver-stage malaria parasite growth inhibition, primary screen, cell-based, HepG2, luciferase luminescence, HepG2 viability (AID 624349; in the data active means parasite load remaining mostly below about 12%, no sharp cut-off; inactive means mostly above about 10%;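 further: 100% = mean of DMSO negative control wells on the same plate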); conditions: P. berghei liver stage in HepG2, luciferase luminescence, concentration not given here; parasite load remaining: stronger effect = lower value; viability: measured here: HepG2 viability without parasites
# [4] = survival rescue of mitochondrial mutant cells in low glucose, primary screen, MELAS cybrids, Rieske KO mouse fibroblasts, CellTiter-Glo (AID 1508586;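 active means mean z-score across replicates of 1.96 or higher in either the MELAS or the Rieske mutant cell line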;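 further: z relative to plate mean and SD of compound and empty wells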)
# [5] = viability rescue of complex I mutant cybrids, primary screen, cell-based, galactose medium, ATP luminescence (AID 1645843;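 active means z-score of at least 1.8 in each of two replicates, scored against plate mean and spread of sample wells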;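 further: positive z means more ATP and so rescue of galactose-driven cybrid death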); conditions: complex I mutant cybrid cells, 72 h, stronger effect = higher value
# [6] = circadian clock period modulators, cell-based, LOPAC library, luminescence reporter (AID 2774; call rule not given here;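 further: values are relative to mean of DMSO wells on each plate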); conditions: circadian reporter cells, at 7 µM, actives lie on both sides
# [7] = test system: Hepatitis C virus NS3 helicase; experiment: HCV NS3 helicase inhibitors, primary screen, biochemical, fluorescence polarization, LOPAC1280 library (AID 687035; in the data active means inhibition above about 37%); conditions: Purified HCV NS3 helicase, Cy5-dT15 ssDNA binding fluorescence polarization; stronger effect = higher value; concentration not given here
# [8] = Cy5 fluorescence quenching or enhancement artefacts, artefact control for HCV NS3 helicase inhibitor project, biochemical, LOPAC1280 (AID 687037; call rule not given here); conditions: Cy5-DNA-NS3h complex fluorescence interference counterscreen
# [9] = phospholipid biosynthesis inhibitors in animal cells, primary screen, cell-based, LOPAC library, screen 4 (AID 1347384; call rule not given here); conditions: phospholipid biosynthesis inhibition screen, at 10 µM
# [10] = inhibitors of Cryptococcus chitosan production, flow cytometry, Cibacron Brilliant Red staining (AID 1347148; call rule not given here;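 further: compound exposure lasted three days at 37 degrees C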); conditions: Cryptococcus neoformans chitosan, stronger effect = lower value; at 10 µM unless noted
# [11] = hESC survival regulators, cell-based (AID 493140; call rule not given here;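 further: cells exposed to compounds for four days before counting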); conditions: human embryonic stem cell survival screen; stronger effect = higher value
# [12] = stronger effect = lower value, cell number ratio, induced over uninduced
# [13] = measured here: relative caspase fold change +Dox/-Dox
# [14] = measured here: total cells with miR-34 induction, stronger effect = lower value
# [15] = measured here: total cells without miR-34 induction
smiles,measurement,setting,value
CCCCC/C=C\C/C=C\C/C=C\C/C=C\CCCC(=O)NCCCl,fold change,[1]; [12],1.01 (inactive)
same,fold change,[1]; [13],1.15
same,cell count,[1]; [14],6340
same,cell count,[1]; [15],6270
Cn1c2cccc(=O)c-2nc2ccccc21,fold change,[1]; [12],1.03 (inactive)
same,fold change,[1]; [13],0.698
same,cell count,[1]; [14],3390
same,cell count,[1]; [15],3310
CC(C)CC(NP(=O)(O)OC1OC(C)C(O)C(O)C1O)C(=O)NC(Cc1c[nH]c2ccccc12)C(=O)O (configuration not stated),fold change,[1]; stronger effect = lower value,0.95 (inactive)
same,fold change,[1]; [13],0.289
same,cell count,[1]; [14],9030
same,cell count,[1]; [15],9510
CCCCC/C=C\C/C=C\C/C=C\C/C=C\CCCC(=O)N[C@@H](CO)C(=O)O,fold change,[1]; [12],1.06 (inactive)
same,fold change,[1]; [13],1.04
same,cell count,[1]; [14],5850
same,cell count,[1]; [15],5540
CCCCCCC(=O)O[C@H]1CC[C@H]2[C@@H]3CC(=O)C4=CC(=O)CC[C@]4(C)[C@H]3CC[C@]12C,fold change,[1]; stronger effect = lower value,0.899 (inactive)
same,fold change,[1]; [13],0.574
same,cell count,[1]; [14],5250
same,cell count,[1]; [15],5830
CCCCCc1cc(O)c2c(c1)OC(C)(C)[C@@H]1CCC(C(=O)O)=CC21 (some centres not stated),fold change,[1]; stronger effect = lower value,0.953 (inactive)
same,fold change,[1]; [13],1.25
same,cell count,[1]; [14],5920
same,cell count,[1]; [15],6210
CCCCC/C=C\C/C=C\C/C=C\C/C=C\CCCC(=O)N[C@H](C)COP(=O)(O)O,fold change,[1]; [12],1.03 (inactive)
same,fold change,[1]; [13],0.754
same,cell count,[1]; [14],5610
same,cell count,[1]; [15],5460
CCCCC/C=C\C/C=C\C/C=C\C/C=C\CCCC(=O)NOCCO,fold change,[1]; [12],0.931 (inactive)
same,fold change,[1]; [13],0.519
same,cell count,[1]; [14],5500
same,cell count,[1]; [15],5910
CC1OC(O[C@H]2C[C@@H](O)[C@]3(CO)[C@H]4[C@H](O)C[C@]5(C)[C@@H](C6=CC(=O)OC6)CC[C@]5(O)[C@@H]4CC[C@]3(O)C2)C(O)C(O)C1O (some centres not stated),fold change,[1]; stronger effect = lower value,0.802 (inactive)
same,fold change,[1]; [13],1.17
same,cell count,[1]; [14],286
same,cell count,[1]; [15],356
COC(=O)[C@@]1(O)CC2OC1(C)n1c3ccccc3c3c4c(c5c6ccccc6n2c5c31)C(=O)NC4 (some centres not stated),fold change,[1]; stronger effect = lower value,0.903 (inactive)
same,fold change,[1]; [13],1.29
same,cell count,[1]; [14],2180
same,cell count,[1]; [15],2410
CCCCC/C=C\C/C=C\C/C=C\C/C=C\CCCC(=O)NCc1ccoc1,fold change,[1]; [12],0.985 (inactive)
same,fold change,[1]; [13],1.68
same,cell count,[1]; [14],5700
same,cell count,[1]; [15],5790
CN=C(NS(=O)(=O)c1ccc(Cl)cc1)N1C[C@H](c2ccccc2)C(c2ccc(Cl)cc2)=N1,fold change,[1]; [12],0.982 (inactive)
same,fold change,[1]; [13],1.16
same,cell count,[1]; [14],5510
same,cell count,[1]; [15],5610
CCCCC/C=C\C/C=C\C/C=C\C/C=C\CCCC(=O)Nc1ccc(O)cc1C,fold change,[1]; [12],1.03 (inactive)
same,fold change,[1]; [13],0.979
same,cell count,[1]; [14],6030
same,cell count,[1]; [15],5870
CCCCC/C=C\C/C=C\C/C=C\C/C=C\CCC(C)C(=O)NCCF (configuration not stated),fold change,[1]; [12],1.05 (inactive)
same,fold change,[1]; [13],1.21
same,cell count,[1]; [14],5220
same,cell count,[1]; [15],4990
CCCC(=O)N[C@H]1CCOC1=O,fold change,[1]; [12],0.907 (inactive)
same,fold change,[1]; [13],0.504
same,cell count,[1]; [14],6040
same,cell count,[1]; [15],6650
Cc1cc(C(C#N)c2ccc(Cl)cc2)c(Cl)cc1NC(=O)c1cc(I)cc(I)c1O (configuration not stated),fold change,[1]; [12],0.964 (inactive) and 0.906 (inactive) and 0.861 (inactive)
same,fold change,[1]; [13],0.325 and 0.48 and 1.33
same,cell count,[1]; [14],8250 and 7900 and 8930
same,cell count,[1]; [15],8560 and 8730 and 10400
N[C@H]1C[C@@H]1c1ccccc1,fluorescence slope change,[2],55% (active)
same,parasite load remaining,[3],52% (inactive) and 79.2% (inactive)
same,viability,[3],46.6% and 238%
same,z-score,"[4]; MELAS cybrid survival, CellTiter-Glo 48 h, stronger effect = higher value",0.109 (inactive) and -0.281 (inactive)
same,z-score,"[4]; Rieske KO mouse fibroblast survival, CellTiter-Glo 72 h",-0.102 and -1.1
same,z-score,[5],0.92 (inactive)
C[C@@H]1O[C@H](C[N+](C)(C)C)C[C@H]1O,period change,[6],-0.03 h (inactive)
same,inhibition,[7],-2% (inactive)
same,fluorescence ratio (interference),[8],1 (inactive)
same,fold change,[1]; stronger effect = lower value,1.05 (inactive)
same,fold change,[1]; [13],1.87
same,cell count,[1]; [14],10900
same,cell count,[1]; [15],10400
same,outcome,[9],inactive
same,z-score,[5],0.675 (inactive)
NC(CCP(=O)(O)O)C(=O)O (configuration not stated),period change,[6],0.135 h (inactive)
same,inhibition,[7],-3% (inactive)
same,fluorescence ratio (interference),[8],1 (inactive)
same,fold change,[1]; stronger effect = lower value,1.04 (inactive)
same,fold change,[1]; [13],2.08
same,cell count,[1]; [14],10400
same,cell count,[1]; [15],9940
same,outcome,[9],inactive
same,z-score,[5],0.32 (inactive)
COc1cc(C(O)CN)ccc1O (configuration not stated),period change,[6],-0.145 h (inactive)
same,inhibition,[7],-3% (inactive)
same,fluorescence ratio (interference),[8],1 (inactive)
same,fold change,[1]; stronger effect = lower value,1.05 (inactive)
same,fold change,[1]; [13],2.66
same,cell count,[1]; [14],11000
same,cell count,[1]; [15],10500
same,outcome,[9],inactive
same,z-score,[5],0.4 (inactive)
COC[C@H]1OC(=O)c2coc3c2[C@@]1(C)C1=C(C3=O)[C@@H]2CCC(=O)[C@@]2(C)C[C@H]1OC(C)=O,fold change,[1]; stronger effect = lower value,0.997 (inactive)
same,fold change,[1]; [13],1.29
same,cell count,[1]; [14],1550
same,cell count,[1]; [15],1560
same,fold fluorescence,[10],5.16 [at 116.7 µM] (inactive)
O=C1CC[C@@]2(O)C3Cc4ccc(O)c5c4C2(CCN3CC2CC2)[C@H]1O5 (some centres not stated),period change,[6],-0.05 h (inactive)
same,inhibition,[7],-6% (inactive)
same,fluorescence ratio (interference),[8],1 (inactive)
same,fold change,[1]; stronger effect = lower value,1.1 (inactive)
same,fold change,[1]; [13],1.19
same,cell count,[1]; [14],11300
same,cell count,[1]; [15],10300
same,outcome,[9],inactive
same,z-score,[5],0.445 (inactive)
C=CCN1CCC23c4c5ccc(O)c4O[C@H]2C(=O)CC[C@@]3(O)C1C5 (some centres not stated),period change,[6],-0.035 h (inactive)
same,inhibition,[7],-4% (inactive)
same,fluorescence ratio (interference),[8],1 (inactive)
same,fold change,[1]; stronger effect = lower value,1.07 (inactive)
same,fold change,[1]; [13],1.06
same,cell count,[1]; [14],11300
same,cell count,[1]; [15],10600
same,outcome,[9],inactive
same,z-score,[5],0.37 (inactive)
CCCCC/C=C\C/C=C\C/C=C\C/C=C\CCCC(=O)NCCO,survival,[11],114 (inactive)
same,fold change,[1]; stronger effect = lower value,0.996 (inactive) and 0.983 (inactive)
same,fold change,[1]; [13],0.958 and 0.763
same,cell count,[1]; [14],6110 and 5070
same,cell count,[1]; [15],6130 and 5160
same,fold fluorescence,[10],5.85 (inactive)
CCCCC/C=C\C/C=C\CCCCCCCC(=O)NCCO,survival,[11],162 (inactive)
same,fold change,[1]; stronger effect = lower value,1.09 (inactive) and 1.06 (inactive)
same,fold change,[1]; [13],1.07 and 1.16
same,cell count,[1]; [14],5710 and 5830
same,cell count,[1]; [15],5220 and 5490
same,fold fluorescence,[10],4.78 (inactive)
